Sampled rows, rich in hits. Any-hit rate of the full collection: about 2.8%.
SENP7 inh: SENP7 protease inhibition; 330,000 tested, 1.5% active; recombinant SENP7, Z-RLRGG-aminoluciferin luminescence, 40 min; Q9BQF6; inhibition, % at 5 µM;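 active = inhibition above about 50% at the single test dose, limit read from the data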;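 note: plate controls were DMSO with enzyme for no effect and no enzyme buffer wells for full effect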
Target sequence (Q9BQF6 706-1050 limits assumed): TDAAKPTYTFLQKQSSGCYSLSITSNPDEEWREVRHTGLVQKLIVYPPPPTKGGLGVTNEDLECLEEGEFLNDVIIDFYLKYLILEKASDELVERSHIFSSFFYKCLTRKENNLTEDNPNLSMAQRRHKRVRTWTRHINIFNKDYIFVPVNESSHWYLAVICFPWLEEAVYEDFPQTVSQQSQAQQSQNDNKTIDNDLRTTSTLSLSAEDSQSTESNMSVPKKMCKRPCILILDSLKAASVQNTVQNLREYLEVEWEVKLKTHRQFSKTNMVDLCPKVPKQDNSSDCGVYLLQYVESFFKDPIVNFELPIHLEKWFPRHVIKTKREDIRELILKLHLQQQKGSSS
SENP8 block-1: inhibitors of human SENP8 protease; inhibition, % at 20 µM; Q96LD8; recombinant SENP8, Nedd8 substrate fluorescence; 360,000 tested, 0.64% active; in the data active = inhibition mostly above about 40%, no sharp cut-off; inactive = mostly below about 27%
Target sequence (Q96LD8 whole entry, looked up): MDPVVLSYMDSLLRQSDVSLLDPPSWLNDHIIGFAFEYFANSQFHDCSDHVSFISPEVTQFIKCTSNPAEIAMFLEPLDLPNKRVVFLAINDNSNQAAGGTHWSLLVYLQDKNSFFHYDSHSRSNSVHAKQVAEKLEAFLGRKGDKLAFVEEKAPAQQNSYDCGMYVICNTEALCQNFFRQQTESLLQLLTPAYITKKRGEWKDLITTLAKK
SENP6 block: SENP6 protease inhibition; Q9GZR1; Recombinant SENP6 catalytic domain, aminoluciferin luminescence; inhibition, % at 10 µM; 330,000 tested, 1.8% active; AID 2599;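 active = inhibition above about 50% at the single tested dose, limit read from the data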;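 note: plate controls were DMSO wells with enzyme for no effect and DMSO wells lacking enzyme for full effect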
HSP90 inh: blocks HSP90-mediated luciferase refolding in reticulocyte lysate; AID 1789; Rabbit reticulocyte lysate, luciferase refolding luminescence, 3 h; inhibition, % at 5.6 µM; 290,000 tested, 0.91% active;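 active = inhibition above the screen-wide mean plus 3 SD, computed separately per campaign, cut at about 16% in these data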;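 note: 0% = DMSO wells and 100% = 60 µM geldanamycin wells; inhibitors lower the luminescence because luciferase stays unfolded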
SENP8 block-2: SENP8 protease inhibition; inhibition, % at 10 µM; AID 2540; 330,000 tested, 1.2% active; Q96LD8; purified SENP8, Z-RLRGG-aminoluciferin cleavage, luminescence; in the data active = inhibition above about 50%
HSP90 inh confirm: confirmation of HSP90 inhibitors; shares compounds with HSP90 inh; rabbit reticulocyte lysate, luciferase refolding luminescence, 3 h; inhibition, % at 5.9 µM; 2,300 tested, 64% active; in the data active = inhibition above about 18%;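 note: 0% = vehicle wells and 100% = reference inhibitor wells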
luciferase ctr: blocks native firefly luciferase in HSP90 counter-screen; shares compounds with HSP90 inh; purified native firefly luciferase, luminescence; inhibition, % at 5.9 µM; 2,300 tested, 48% active;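 active = inhibition above the mean inhibition of all tested sample wells plus 3 SD, cut at about 10% in these data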;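 note: 0% = DMSO with luciferase and 100% = wells lacking luciferase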
* = called active by the depositor; i = inactive; / = not tested or not shown.

SMILES | SENP7 inh | SENP8 block-1 | SENP6 block | HSP90 inh | SENP8 block-2 | HSP90 inh confirm | luciferase ctr
COc1ccc(/C=C2/C(=O)N(c3c(F)c(F)c(F)c(F)c3F)N=C2C)cc1 | -8.3 | 5.1 | -5.1 | 1.9 | -9.6 | / | /
Cc1ccc(CNc2ccc3c(c2)ncn3C(C)C)cc1 | -4.6 | -202.7 | 2.6 | -7.9 | -10.1 | / | /
COCCCOc1cc(NCc2ccccc2)c2ncn(C(C)C)c2c1 | 4.0 | 22.0 | -9.3 | / | -8.4 | / | /
CN(C)S(=O)(=O)c1cc(NC(=O)CN2CCNC(=O)C2)ccc1Cl | -3.2 | 2.0 | 8.4 | 4.0 | -4.6 | / | /
COc1ccc(OCc2cc(C(=O)O)c(C)o2)cc1 | 92.1* | / | 91.5* | 55.2* | 89.2* | 62.8* | 28.3*
Cn1cc(/C=C2\SC(=S)N(NC(=O)c3ccccc3Cl)C2=O)c2ccccc21 | / | 43.9* | / | 1.4 | / | / | /
COc1ccc(-c2oc3c(OC)c(OC)c(OC)c(O)c3c(=O)c2OC)cc1OC | -3.8 | -2.9 | -0.4 | -3.6 | -1.6 | / | /
NC(=O)c1ccccc1OCC(=O)Nc1cccnc1Cl | 6.2 | 2.9 | -3.2 | / | 10.6 | / | /
O=C(/C(N=Nc1cccc([N+](=O)[O-])c1)=C(/O)c1ccc(Br)cc1)C(F)(F)F | 0.7 | 28.7 | -7.1 | 3.9 | -9.7 | / | /
CC(C)(C)n1ncc2c(=O)n(CC(=O)OCc3ccccc3)cnc21 | 28.7 | 19.5 | 38.0 | 83.5* | 17.4 | 91.3* | 89.4*
COc1ccc(CNc2nc3ccccc3n2C(C)C)c(O)c1 | 3.0 | 34.6 | 10.3 | 0.3 | -1.4 | / | /
CCn1cnc2cc(NCc3nc4ccccc4n3Cc3ccccc3)ccc21 | 2.4 | -80.5 | 13.8 | 47.9* | 5.9 | 47.0* | 39.7*
C=CCN1C(=O)/C(=C\c2ccc(Oc3nc(N4CCOCC4)nc(N4CCOCC4)n3)c(OC)c2)SC1=S | 4.7 | 24.6 | -3.1 | 38.8* | -3.0 | 10.3 | 0.4
COc1ccccc1NC(=O)CSc1ccc(-c2cccs2)nn1 | -9.8 | 9.0 | -14.2 | -0.3 | -2.8 | / | /
O=C(O)c1c(NC(=O)c2cccc3ccccc23)sc2c1CCC2 | 0.4 | 10.0 | 35.4 | -3.6 | 17.7 | / | /
COc1ccc(C(=O)Nn2c(SCC(=O)NC3CCCCC3)nc3ccccc3c2=O)cc1 | -8.3 | 9.6 | 11.8 | 61.6* | 9.9 | 70.8* | 64.9*
CCCCn1c(SC(C)C(N)=O)nc2cc(C(=O)OC)ccc2c1=O (stereo unspecified) | 10.3 | -78.8 | -14.0 | 28.1* | -2.0 | -1.6 | -6.4
CCc1ccc(C(=O)Nn2c(C)nc3ccccc3c2=O)cc1 | 1.8 | 7.7 | -35.8 | 1.4 | 3.4 | / | /
C[C@H](CO)N1C[C@H](C)[C@@H](CN(C)S(=O)(=O)c2ccccc2)OCCCC[C@H](C)Oc2ccc(NC(=O)CCC(F)(F)F)cc2C1=O | / | 22.0 | / | / | / | / | /
COc1ccc(C(c2c(C)[nH]n(-c3ccccc3)c2=O)c2c(C)[nH]n(-c3ccccc3)c2=O)cc1OC | 31.1 | 84.0* | 7.7 | 21.9* | -4.1 | -1.4 | -8.7
COc1cc(/C=N/NC(=Nc2ccc(C)cc2)c2nc3ccccc3s2)ccc1O | 5.5 | -310.1 | 8.9 | 57.3* | 9.8 | 56.8* | 49.2*
OC(CN1C2=NCCN2c2ccccc21)c1ccc(Br)cc1 (stereo unspecified) | -9.7 | 21.9 | -21.5 | -2.4 | -10.2 | / | /
CC1(C)CC(=O)C2=C(C1)Nc1ccccc1NC2c1ccc2c(c1)OCO2 (stereo unspecified) | 0.2 | 16.6 | 1.7 | -1.4 | 7.2 | / | /
CCOC(=O)C1=CN(Cc2cccc(Br)c2)S(=O)(=O)N(C)C1C (stereo unspecified) | -3.5 | 3.6 | / | / | / | / | /
OC1COC(OCC2OC(OCc3ccccc3)C(O)C(O)C2O)C(O)C1O (stereo unspecified) | 0.6 | 1.5 | -3.3 | -1.9 | 5.5 | / | /
SMILES | SENP7 inh | SENP8 block-1 | SENP6 block | HSP90 inh | SENP8 block-2 | HSP90 inh confirm | luciferase ctr
Nc1c(N2CCOCC2)cc(Cl)c2nonc12 | 20.6 | 1.5 | 23.1 | 7.6 | 13.0 | / | /
Cc1cccc2c(=O)n3c(cc12)-c1[nH]c2ccccc2c1CC3 | / | i | / | / | / | / | /
CCN(CC)C(=O)c1ncn(C)c1C(=O)N(CC)CC | 5.2 | 12.5 | 8.4 | / | 8.7 | / | /
COc1ccc(C(=O)c2coc3ccc(O)c(CN(C)C)c23)cc1 | 2.1 | 12.8 | -2.4 | 34.9* | 2.9 | -6.2 | -13.1
COc1ccc([N+](=O)[O-])cc1NC(=O)c1csc(C)c1 | -21.8 | 17.0 | -17.5 | -2.5 | -23.5 | / | /
CC1=NN(c2ccccc2)C(=O)/C1=C/C=C/c1ccc(N(C)C)cc1 | / | 37.5* | / | -6.6 | / | / | /
COc1ccc(N2CCN(C(=O)COc3ccc(Cl)cc3Cl)CC2)cc1 | 6.9 | 8.4 | -5.0 | -2.2 | -1.4 | / | /
CCC(=O)N/N=C/c1ccc(OS(=O)(=O)c2ccccc2)cc1 | 1.0 | 14.7 | -31.3 | 21.6* | -14.3 | -0.8 | -4.4
COc1ccc(CCNC(=O)[C@H](C)N2C(=O)N3CCc4c([nH]c5ccccc45)[C@@]3(C)C2=O)cc1OC | -0.6 | 26.4 | 6.9 | -5.0 | -1.6 | / | /
Cc1ccc(S(=O)(=O)N2CCC(C(=O)N[C@H](C(=O)NCC3CCCO3)C(C)C)CC2)cc1 (stereo partly specified) | -7.2 | 10.6 | -12.7 | -2.0 | -1.2 | / | /
Cc1ccc(OCc2nnnn2-c2ccccc2)cc1 | 0.3 | 11.6 | 6.7 | 75.2* | -8.1 | 0.8 | -1.6
COc1ccc(/C=N/Nc2cc(OC)ncn2)cc1 | / | 9.6 | / | 17.6* | / | 30.7* | 25.7*
CCOc1ccccc1C(=O)Nc1nnc(SCC(=O)N2CCCC2)s1 | / | -96.2 | / | / | / | / | /
O=c1c(-c2ccc(Br)cc2)coc2c(CN3CCOCC3)c(O)ccc12 | 30.4 | -396.1 | 13.5 | 1.5 | 0.5 | / | /
CCC(CC)C1C(C#N)=C(N)Oc2n[nH]c(-c3ccccc3)c21 (stereo unspecified) | -5.9 | 12.6 | -2.5 | 17.6* | -3.7 | -7.7 | -2.4
Cc1cc(C)c2nc(N3CCC(C(=O)NCCCN4CC(C)CC(C)C4)CC3)sc2c1 (stereo unspecified) | 0.6 | 5.1 | -11.8 | 30.7* | -6.3 | 40.1* | 6.4

Source: PubChem BioAssay
